According to PubChem BioAssay AID1159580 (chemical genetic matrix, 2015):
Where “and” joins values, the source holds several entries; their conditions need not be identical. Identical values can stand only once. Among all 5,500 compounds or so, about 2,000 (36%) were called active. Inconclusive results (about 18%) are left out. Rule as the data show it: active = normalized growth mostly below about 0.91 (no sharp cut-off); inconclusive = no clear call, values can overlap the other calls; inactive = mostly above about 0.92. Some of the results follow.

Test: chemical genetic growth profiling, strain panel (AID 1159580);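 also: tested at 20 µM; growth read once vehicle control cultures reached saturation at 30 °C; 1 = growth at the plate median or of vehicle wells; lower values mean less growth of the strain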
Settings: S. cerevisiae deletion strains, growth OD

Measured: normalized growth

CN(C)CCN(Cc1cccs1)c1ccccn1
inactive: locus YAL021C, strain ccr4, active compounds read low 1 | locus YAL026C, strain drs2, active compounds read low 1.01 | locus YAL030W, strain snc1, active compounds read low 1 | locus YAL040C, strain CLN3, active compounds read low 1.02 | locus YBL061C, strain skt5, active compounds read low 1 | locus YBR009C, strain hhf1, active compounds read low 0.996 | locus YBR021W, strain FUR4, active compounds read low 1.01 | locus YBR023C, strain chs3, active compounds read low 1.01 | locus YBR171W, strain sec66, active compounds read low 1.01 | locus YBR229C, strain ROT2, active compounds read low 1 | locus YBR231C, strain swc5, active compounds read low 1.01 | locus YBR279W, strain paf1, active compounds read low 1 | locus YCL011C, strain gbp2, active compounds read low 1.01 | locus YCL016C, strain dcc1, active compounds read low 1.01 | locus YCL029C, strain bik1, active compounds read low 1.02 | locus YCL061C, strain MRC1 (second series), active compounds read low 1.01 | locus YCL061C, strain MRC1, active compounds read low 1.01 | locus YCL069W, strain vba3, active compounds read low 1.01 | locus YCR088W, strain abp1, active compounds read low 1.01 | locus YDL005C, strain med2, active compounds read low 1.01 | locus YDL035C, strain GPR1, active compounds read low 1 | locus YDL040C, strain nat1, active compounds read low 1.01 | locus YDL074C, strain BRE1, active compounds read low 0.974 | locus YDL101C, strain DUN1, active compounds read low 0.99 | locus YDL134C, strain PPH21, active compounds read low 1.02 | locus YDL185W, strain tfp1, active compounds read low 1.02 | locus YDL192W, strain arf1, active compounds read low 1.01 | locus YDR001C, strain nth1, active compounds read low 1.01 | locus YDR069C, strain doa4, active compounds read low 1 | locus YDR101C, strain arx1, active compounds read low 0.957 | locus YDR137W, strain rgp1, active compounds read low 1.03 | locus YDR150W, strain NUM1, active compounds read low 1.02 | locus YDR159W, strain sac3, active compounds read low 1.01 | locus YDR162C, strain NBP2, active compounds read low 1.01 | locus YDR195W, strain ref2 0.999 | locus YDR297W, strain sur2, active compounds read low 0.999 | locus YDR318W, strain mcm21, active compounds read low 1.02 | locus YDR334W, strain swr1, active compounds read low 1.02 | locus YDR335W, strain msn5, active compounds read low 1.01 | locus YDR363W, strain ESC2, active compounds read low 0.986 | locus YDR388W, active compounds read low 1.02 | locus YDR392W, strain spt3, active compounds read low 1.01 | locus YDR502C, strain sam2, active compounds read low 1 | locus YEL003W, strain gim4, active compounds read low 1.01 | locus YEL037C, strain rad23, active compounds read low 1.01 | locus YEL061C, strain CIN8 (second series), active compounds read low 1.01 | locus YEL061C, strain CIN8, active compounds read low 1 | locus YER002W, strain NOP16, active compounds read low 1.01 | locus YER015W, strain faa2, active compounds read low 1 | locus YER016W, strain bim1, active compounds read low 1.01 | locus YER110C, active compounds read low 1.01 | locus YER111C, strain swi4, active compounds read low 1.02 | locus YER155C, strain BEM2 (second series), active compounds read low 1.01 | locus YER155C, strain BEM2, active compounds read low 1.01 | locus YER167W, strain BCK2, active compounds read low 1.01 | locus YFR010W, strain ubp6, active compounds read low 1.01 | locus YGL078C, strain dbp3, active compounds read low 1.01 | locus YGL086W, strain mad1, active compounds read low 0.982 | locus YGL167C, strain pmr1, active compounds read low 1.01 | locus YGL173C, strain kem1, active compounds read low 1.01 | locus YGL227W, strain vid30, active compounds read low 1.01 | locus YGL240W, strain doc1, active compounds read low 1.02 | locus YGL248W, strain PDE1, active compounds read low 0.993 | locus YGL253W, strain hxk2, active compounds read low 1.02 | locus YGR078C, strain PAC10, active compounds read low 1.01 | locus YGR135W, strain pre9, active compounds read low 1.05 | locus YGR229C, strain SMI1, active compounds read low 0.996 | locus YGR252W, strain gcn5, active compounds read low 1.07 | locus YHR013C, strain ard1, active compounds read low 0.993 | locus YHR027C, strain rpn1, active compounds read low 1 | locus YHR030C, strain SLT2, active compounds read low 1.01 and 0.934 | locus YHR079C, strain IRE1 (second series), active compounds read low 1.01 | locus YHR079C, strain IRE1, active compounds read low 0.98 | locus YHR094C, strain hxt1, active compounds read low 1.01 | locus YHR129C, strain ARP1, active compounds read low 1.01 | locus YHR142W, strain chs7, active compounds read low 1.01 | locus YHR200W, strain rpn10, active compounds read low 1.01 | locus YIL066C, strain RNR3, active compounds read low 1.01 | locus YIL073C, strain SPO22, active compounds read low 1.07 | locus YIL125W, strain kgd1, active compounds read low 0.993 | locus YIR030C, strain dcg1, active compounds read low 1.01 | locus YJL092W, strain hpr5, active compounds read low 1 | locus YJL095W, strain BCK1 (second series), active compounds read low 1.01 | locus YJL095W, strain BCK1, active compounds read low 0.993 and 0.95 | locus YJL115W, strain asf1, active compounds read low 1.03 | locus YJL129C, strain trk1, active compounds read low 1 | locus YJL134W, strain LCB3, active compounds read low 1.01 | locus YJL154C, strain vps35, active compounds read low 1.01 | locus YJL164C, strain tpk1, active compounds read low 1 | locus YJL166W, strain qcr8, active compounds read low 1 | locus YJL168C, strain set2, active compounds read low 1.01 | locus YJL187C, strain SWE1 (second series), active compounds read low 0.998 | locus YJL187C, strain SWE1, active compounds read low 1 | locus YJR043C, strain POL32, active compounds read low 1.01
